# Screening data from PubChem.
# Rows were chosen to be rich in hits. Some 2.4% of all compounds tested hit in one or more screens of this group.
# Pol iota inh: DNA polymerase iota (human) inhibition | Pol iota fluorescent replication assay, 10 min | 390,000 tested, 1% active | Potency, µM (titrated, usually from 115 µM), for inactives: top-dose activity, negative = inhibition, usual class: inhibitors; further: potency means the concentration at half of the fitted maximal effect
#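 Pol iota at 10 nM preincubated 15 min with compounds at room temperature; reaction started with fluorescent substrate, 50 nM final. Fluorescence read kinetically at 0 and 10 min; buffer-only wells as negative control.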
# Pol kappa inh-1: DNA polymerase kappa (human) inhibition | purified Pol kappa, fluorescent DNA synthesis assay, 10 min | Potency, µM (titrated, usually from 107 µM), without a hit: at the highest dose activity, negative = inhibition, actives largely listed as inhibitors | 400,000 tested, 0.53% active | AID 588579; further: potency means the concentration at half of the fitted maximal effect; on the % scale 0 is the no-effect control and ±100 the full control effect
#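 Enzyme at 10 nM met test compounds for 15 min at room temperature. Substrate addition (50 nM final) began the reaction, which was monitored by fluorescence at 0 and 10 min.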
# Pol beta inh: blocks human DNA polymerase beta activity; Pol beta primer extension/strand displacement, fluorescence kinetic; 340,000 tested, 1.3% active; Potency, µM (series often up to 114 µM), for the others: top-dose activity change, negative = inhibition, hits mostly inhibitors; further: potency means the concentration at half of the fitted maximal effect; on the % scale 0 is the no-effect control and ±100 the full control effect
#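 Human Pol beta at 10 nM; strand-displacement substrate 50 nM final. Compound exposure 15 min at room temperature before start, reaction 10 min at room temperature.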
# Pol eta inh-1: blocks human DNA polymerase eta activity. Q9Y253. recombinant Pol eta, fluorescent DNA replication assay. Potency, µM (top dose mostly 114 µM), inactives show top-dose activity change, negative = inhibition, hits mostly inhibitors. AID 588591. 390,000 tested, 1.2% active; further: potency means the concentration at half of the fitted maximal effect; on the % scale 0 is the no-effect control and ±100 the full control effect
#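 Pol eta at 10 nM preincubated with compounds 15 min at room temperature; reaction started with fluorescent substrate (50 nM final) and read kinetically at 0 and 10 min.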
# WRN inhibitor: WRN helicase (human) inhibition | WRN helicase unwinding, fluorescent forked duplex, kinetic | AID 651768 | Q14191 | Potency, µM (highest dose often 114 µM), inactives show at the top dose activity change, negative = inhibition, most hits filed as inhibitors | 360,000 tested, 0.46% active; further: potency means the concentration at half of the fitted maximal effect; on the % scale 0 is the no-effect control and ±100 the full control effect; nearly all actives have a fitted effect of over 55% in size
#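 Kinetic red-fluorescence monitoring (525/598 nm) tracks WRN helicase activity after 100 nM fluorophore-quencher forked duplex and 2 mM ATP are added to 20 nM enzyme pretreated 15 min at room temperature with compound.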
# FEN1 inhibitor: inhibitors of human flap endonuclease 1; P39748; Recombinant FEN1 flap cleavage, fluorescence, 15 min; Potency, µM (series often up to 114 µM), inactives show top-dose activity change, negative = inhibition, actives largely listed as inhibitors; 390,000 tested, 0.35% active; AID 588795; further: potency means the concentration at half of the fitted maximal effect; on the % scale 0 is the no-effect control and ±100 the full control effect; nearly all actives have a fitted effect of over 65% in size
# Target sequence (P39748 whole entry, looked up): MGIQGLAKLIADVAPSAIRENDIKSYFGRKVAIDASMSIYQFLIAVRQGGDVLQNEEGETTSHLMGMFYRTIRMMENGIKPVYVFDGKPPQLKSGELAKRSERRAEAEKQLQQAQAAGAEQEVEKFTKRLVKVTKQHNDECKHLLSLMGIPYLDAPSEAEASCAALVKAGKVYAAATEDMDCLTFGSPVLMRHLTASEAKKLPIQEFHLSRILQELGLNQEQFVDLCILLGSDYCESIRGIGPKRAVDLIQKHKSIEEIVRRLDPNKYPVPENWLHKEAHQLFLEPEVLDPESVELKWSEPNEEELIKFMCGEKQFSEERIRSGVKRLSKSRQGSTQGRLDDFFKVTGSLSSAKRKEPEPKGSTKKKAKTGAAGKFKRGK
#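 Recombinant FEN1 (10 nM) was preincubated with pin-transferred compounds for 15 min at room temperature, then flap DNA substrate (50 nM final) was added. Plates were read at 0 and 15 min, and normalized concentration–response data were fitted to a four-parameter Hill equation.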
# GALK confirm: galactokinase (human) inhibition, confirmation; purified GALK, Kinase-Glo ATP depletion luminescence; AID 2015; Potency, µM (top dose mostly 115 µM), inactives show top-dose activity, negative = inhibition, actives largely listed as inhibitors; 150 tested, 70% active; shares compounds with Pol eta inh-1
# Target sequence (P51570 whole entry, looked up): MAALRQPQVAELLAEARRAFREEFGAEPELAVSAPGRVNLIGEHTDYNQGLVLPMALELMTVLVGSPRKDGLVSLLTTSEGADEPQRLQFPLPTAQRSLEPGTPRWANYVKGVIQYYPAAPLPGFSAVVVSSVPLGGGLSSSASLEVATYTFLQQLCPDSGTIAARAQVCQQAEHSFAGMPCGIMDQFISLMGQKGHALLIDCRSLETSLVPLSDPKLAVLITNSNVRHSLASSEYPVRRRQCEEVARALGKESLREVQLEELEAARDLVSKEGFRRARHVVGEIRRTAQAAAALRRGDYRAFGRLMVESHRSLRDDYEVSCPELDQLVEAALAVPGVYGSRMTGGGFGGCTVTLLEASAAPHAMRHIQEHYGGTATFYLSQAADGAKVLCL
# GALK redox cs: generates H2O2 by redox cycling, flagging GALK artifacts. 150 tested, 40% active. Phenol red-HRP H2O2 redox cycling, absorbance 600 nm. Potency, µM (doses to about 115 µM), for the others: at the highest dose activity change, negative = H2O2 signal, hits mostly inhibitors. shares compounds with Pol eta inh-1. AID 2035
# HEK293 tox: counter-screen for GALK inhibitors: HEK293 cell cytotoxicity; AID 2547; HEK-293 viability, ATP luminescence (CellTiter-Glo), 24/48 h; 170 tested, 10% active; shares compounds with Pol eta inh-1; Potency, µM (top dose mostly 46.1 µM), inactives show top-dose activity change, negative = cytotoxicity, most hits filed as inhibitors; further: potency means the concentration at half of the fitted maximal effect; on the % scale 0 is the no-effect control and ±100 the full control effect
# Pol kappa inh-2: confirmation of human DNA polymerase kappa inhibitors; shares compounds with Pol eta inh-1; purified Pol-kappa, fluorescent strand-displacement substrate; Potency, µM, hits mostly inhibitors; 920 tested, 76% active; further: potency means the concentration at half of the fitted maximal effect
# Pol eta inh-2: confirmation of human DNA polymerase eta inhibitors | shares compounds with Pol eta inh-1 | Pol eta primer extension, TAMRA/BHQ fluorescence, 10 min | Potency, µM, usual class: inhibitors | 2,600 tested, 64% active; further: potency means the concentration at half of the fitted maximal effect
# * marks the source's active call; other numbers are inactive results; ? = inconclusive; · = no result shown; [ ] = dose if it differs, or a comment. The call rests on the fitted dose curve; in most records, active means well fitted curve in the direction sought with a large enough effect; inconclusive means small, poorly fitted or top-dose-only effect, or another doubt; inactive means no such curve, though single readings can be large; an effect the other way counts as inactive or inconclusive.
SMILES,Pol iota inh,Pol kappa inh-1,Pol beta inh,Pol eta inh-1,WRN inhibitor,FEN1 inhibitor,Pol eta inh-2,others
COc1cc(/C=C2\C=Cc3ccccc32)ccc1N(C)C,?,1.2%,·,·,·,-14.2%,·,
CCOc1ccc2c(c1)c(=O)c(C(=O)c1ccc(CC)cc1)cn2CC(=O)Nc1ccccc1C,19.8%,-13.1%,-1.5%,-11.9%,·,2.1%,·,
CC(C)n1c2ccccc2c2cc([N+](=O)[O-])ccc21,19.0%,0.8%,12.2%,-20.1%,-2.9%,-2.1%,·,
Cc1ccc(/C=C2/SC(=S)N(c3ccc(S(=O)(=O)Nc4nccs4)cc3)C2=O)cc1,17.8µM*,?,?,39.8µM*,?,?,75.7*,
c1cnc2c(c1)ccc1cccnc12,-6.0%[58.9 µM],-5.5%[60.1 µM],10.4%[57.1 µM],1.3%[57.1 µM],-6.1%,?,·,
Cc1nc2sc(-c3ccccc3)cc2c(=O)n1-n1cccc1,-1.6%,-15.2%,-1.9%,3.9%,-9.4%,-4.2%,·,
CCCOc1ccc(Cc2nn3c(=O)/c(=C/c4ccco4)sc3nc2=O)cc1,6.31µM*,8.91µM*,25.1µM*,25.1µM*,56.2µM*,?,?,
CC(=O)c1ccc(NC(=O)c2noc3c2CCC3)cc1,25.1µM*,?,15.8µM*,44.7µM*,-5.6%[11.6 µM],-12.6%,?,
CCOc1cccc(NC(=O)Cc2cccs2)c1,-13.5%,-7.7%,20.4%,-16.5%,-2.3%,-3.7%,·,
C[C@H](NC(=O)C1CCC(CNC(=O)[C@@H]2CCCN2C(=O)OC(C)(C)C)CC1)C(=O)O (stereo partly drawn),22.1%,2.4%,-28.1%,-12.9%,-2.2%,16.4%,·,GALK confirm=-2.4%;GALK redox cs=2.0%;HEK293 tox=2.2%
CCCCCC(=O)c1c(O)cc(OC)c(Cl)c1O,·,11.5%[60.1 µM],·,·,·,·,·,
Cc1cccc(/C=C(\C(=O)O)c2ccc(S(=O)(=O)N3CCCC3)s2)c1,?,?,·,12.6µM*,?,0.8%,?,Pol kappa inh-2=33.6*
Cc1cccc(N2CCN(S(=O)(=O)c3ccc4c(c3)C(C)(C)C(=O)N4C)CC2)c1C,?,?,12.6µM*,22.4µM*,-9.3%[11.6 µM],-9.4%,?,
O=C(O)c1ccc(NC(=O)C2CC=CCC2C(=O)O)cc1 (stereo not drawn),8.2%,-5.5%,-14.6%,-7.1%,-29.6%[57.1 µM],-1.3%,·,
N#Cc1c(NC(=O)c2ccc(Br)o2)n(-c2ccccc2)c2nc3ccccc3nc12,10µM*,-4.9%,-1.3%,35.5µM*,3.5%,-17.7%,·,GALK confirm=26.6µM*;GALK redox cs=5.3µM*;HEK293 tox=-12.0%
CC1=Nc2cc(C(=O)NCCc3ccc(Cl)cc3)ccc2Sc2ccc(C)cc21,0.5%,-3.8%,7.0%,-14.3%,·,-17.7%,·,
CNc1cc(C(=O)O)nc2ccccc12,?,-24.2%,·,·,·,-1.5%,·,
CN(C)c1ccc(/C=N/NC(=O)C2COc3ccccc3O2)o1 (stereo not drawn),6.4%,-3.7%,31.8%,-21.5%,-28.0%,-2.2%,·,
CC(=O)Nc1c(O)nc(SCC(=O)Nc2nnc(SCc3ccccc3)s2)[nH]c1=O,25.1µM*,?,-24.5%,35.5µM*,-3.8%[11.6 µM],?,?,
Cc1cc(NS(=O)(=O)c2ccc(NC(=O)/C=C/c3ccco3)cc2)nc(C)n1,?,79.4µM*,-0.4%,28.2µM*,?,-32.7%,33.8*,
Oc1c(Br)cc(/C=N/Nc2ccc(Cl)nn2)cc1Br,?,?,50.1µM*,22.4µM*,44.7µM*,?,84.9*,
CCOC(=O)C1=C(C)NC2(O)c3ccccc3C(=O)C12O (stereo not drawn),2.5%,1.0%,2.8%,-13.6%,2.7%,-8.0%,·,
O=C1/C(=C\c2ccccn2)SC(=S)N1c1ccc(S(=O)(=O)Nc2nccs2)cc1,?,?,?,17.8µM*,?,?,84.9*,
O=C(O)/C=C/c1ccc(S(=O)(=O)Nc2ccc3[nH]c(=O)[nH]c3c2)cc1,?,-21.0%,-1.4%,25.1µM*,?,-2.7%,?,
COCCN(C(=O)COC(=O)Cc1coc2cc(C)ccc12)c1c(N)n(Cc2ccccc2)c(=O)[nH]c1=O,35.5µM*,?,·,20µM*,?,-11.2%,60.1*,
SMILES,Pol iota inh,Pol kappa inh-1,Pol beta inh,Pol eta inh-1,WRN inhibitor,FEN1 inhibitor,Pol eta inh-2,others
COc1ccc(/C=C/C(=O)O)cc1S(=O)(=O)NC1CCS(=O)(=O)C1 (stereo not drawn),?,-24.4%,?,28.2µM*,-6.0%[11.6 µM],0.2%,?,Pol kappa inh-2=67*
CCS(=O)(=O)C1=NN2C(=N)/C(=C\c3ccc(OC(=O)c4ccco4)c(Br)c3)C(=O)N=C2S1,·,·,89.1µM*,·,·,·,·,GALK confirm=29.8µM*;GALK redox cs=0.0%;HEK293 tox=-10.0%
O=c1c(O)cc(C2Oc3cc(O)cc(O)c3CC2O)cc2c(C3Oc4cc(O)cc(O)c4CC3O)cc(O)c(O)c12 (stereo not drawn),·,0.708µM*,·,·,·,·,·,GALK confirm=5.3µM*;GALK redox cs=5.3µM*;HEK293 tox=-2.4%
C1CCC(NC(=NC2C3CC4CC(C3)CC2C4)N2CCOCC2)CC1 (stereo not drawn),·,9.9%[19.4 µM],·,·,·,·,·,
CCOC(=O)c1cccc(-c2ccc(C=O)o2)c1,0.7%,-19.1%,?,-18.1%,-24.1%,-1.9%,·,
COc1ccc(/C=c2\s/c(=C(/C#N)C(=O)NCc3ccco3)n(-c3ccccc3)c2=O)cc1,52.8%,1.5%,2.1%,-9.8%,0.7%[57.1 µM],0.4%,·,
COc1ccccc1NC(=S)NC(=O)/C=C/c1ccco1,?,?,44.7µM*,20µM*,?,-7.1%,?,
COc1ccc2oc(=Nc3ccc(C(=O)O)cc3)c(C(=O)NCc3ccco3)cc2c1,-8.0%,-2.2%,28.2%,-30.9%,-6.6%,14.5%,·,
